Sampled rows, rich in hits. Any-hit rate of the full collection: about 5.4%.
Lassa entry inh = inhibitors of Lassa virus binding or cell entry; Lassa virus pseudotype entry inhibition, cell reporter; Potency, µM (highest dose often 37.9 µM), without a hit: top-dose activity change, negative = inhibition, most hits filed as inhibitors; hit rate 1.2% among 300,000; AID 540256; calls by dose curve; tested in HEK293 cells; also: nearly all actives have a fitted effect of over 50% in size
MARV entry inh = inhibitors of Marburg virus binding or cell entry. Marburg virus pseudotyped entry inhibition, cell reporter. Potency, µM (titrated, usually from 37.8 µM), for the others: at the highest dose activity change, negative = inhibition, most hits filed as inhibitors. hit rate 1.8% among 300,000. AID 540276; calls by dose curve; tested in HEK293 cells
Vaccinia mCherry = vaccinia inhibition (mCherry reporter); Vaccinia virus mCherry reporter infection, fluorescence; Potency, µM (highest dose often 36.5 µM), for the others: top-dose activity change, negative = inhibition, usual class: inhibitors; hit rate 0.63% among 310,000; calls by dose curve; tested in A549 cells; also: nearly all actives have a fitted effect of over 35% in size
FMDV inh = antivirals against foot and mouth disease virus. FMDV antiviral cell-based qHTS. AID 1159524. hit rate 1.2% among 410,000. Potency, µM (top dose mostly 57.9 µM), inactives show at the top dose activity change, negative = inhibition, most hits filed as inhibitors; calls by dose curve; tested in HEK293T cells; also: read-out not given here; nearly all actives have a fitted effect of over 45% in size
Sm TGR inh = S. mansoni TGR enzyme inhibition. hit rate 3% among 360,000. Q962Y6. Potency, µM (titrated, usually from 114 µM), without a hit: at the highest dose activity change, negative = inhibition, hits mostly inhibitors. AID 485364. purified TGR, DTNB reduction, TNB absorbance 405 nm; active = well fitted inhibition curve with a large enough effect; inconclusive = small, poorly fitted or top-dose-only effect; inactive = no such curve, though single readings can be large or run the other way; also: nearly all actives have a fitted effect of over 60% in size
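First, TGR (20 nM dispensed) and NADPH were mixed with compound. Second, a 15 min room-temperature incubation followed. Third, further NADPH and then DTNB were added to start the reaction. Finally, TNB absorbance was monitored kinetically.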
VACV Venus inh = inhibitors of vaccinia virus (Venus reporter). Vaccinia virus Venus reporter expression, fluorescence. Potency, µM (top dose mostly 36.5 µM), for the others: at the highest dose activity change, negative = inhibition, most hits filed as inhibitors. hit rate 0.46% among 330,000. AID 720580; calls by dose curve; tested in A549 cells; also: nearly all actives have a fitted effect of over 30% in size
* hit, by the source's call; i = inactive; ? = inconclusive; . = not tested or not shown; [ ] = remark or other dose. % is scaled to controls: 0 for no effect and ±100 for the full control effect; potency is read from the fitted curve at half-maximal effect.

SMILES | Lassa entry inh | MARV entry inh | Vaccinia mCherry | FMDV inh | Sm TGR inh | VACV Venus inh
CCOC(=O)C1=CN(CCC=C(C)C)C(=O)N(C(C)=O)C1c1ccccc1 (configuration not stated) | . | 57%[14.2 µM] | . | . | . | .
CCOC(=O)c1c(N)n(Cc2ccco2)c2nc3ccccc3nc12 | -2% | -12% | . | -23% | 45µM* | .
CCOc1ccc2nc(SC3CC(=O)N(c4ccc(OC)cc4)C3=O)sc2c1 (configuration not stated) | 0% | -10% | . | 1% | -31% | .
COC(=O)c1ccccc1NC(=S)NC(=O)c1ccc(C)cc1 | 15% | -19% | i | -4% | 11µM* | 0%
O=C(c1ccc([N+](=O)[O-])cc1)N1c2ncnn2C2(CCCCC2)[C@@H]2CCCC[C@@H]21 | 26%[46.1 µM] | 8%[46.1 µM] | -16% | ? | 5% | -6%
Cc1ccc(CNc2nc(CN3CCNC(=O)C3)nc3ccccc23)o1 | . | . | -16% | 21% | . | -13%
CC1=CC(=O)C(C(C)C)=C/C1=N\OC(=O)c1cccc2nc(C)oc12 | 8% | 3% | i | ? | -12% | -5%
COc1ccc(C)cc1N1C(=N)/C(=C2/Nc3ccccc3S2)C(c2ccccc2)C1=O (configuration not stated) | -1% | ? | -12% | 25µM* | -16% | -18%
COc1ccc(NC(=O)CC2C(=O)N(c3ccc(C)cc3)C(=O)N2CCc2ccccc2)cc1 (configuration not stated) | ? | ? | -5% | -6% | 5% | -11%
CC(C)N(c1ccccc1)c1ccc(NC(=O)CCl)cc1 | . | . | . | 40µM* | 14µM* | .
Cc1cccc2cc(CN(CC3CCCO3)C(=O)c3ccccc3F)c(N(C)C)nc12 (configuration not stated) | . | . | -6% | 3% | . | 17%
CN1CCN(c2nc3c(c(=O)n(C)c(=O)n3C)n2Cc2cccc3ccccc23)CC1 | -10% | 0% | . | -10% | 22% | 1%
COc1ccc(OC)c(NC(=O)c2cc3cc(C)ccc3n2C)c1 | 6%[46.1 µM] | 14%[46.1 µM] | -5% | -8% | -4% | -7%
Cc1cccc(-c2noc(-c3ccccc3OCC(=O)Nc3ccccc3[N+](=O)[O-])n2)c1 | 14%[46.1 µM] | -25%[46.1 µM] | -3% | -7% | -7% | -18%
O=C(/C=C/c1ccco1)N/C(=C\c1ccccc1)C(=O)NCCc1nc2ccccc2[nH]1 | -9% | -19% | -3% | 7% | 50µM* | -15%
COc1ccc(CC(=O)Nc2nc(-c3ccccc3)c(C(C)=O)s2)cc1OC | ? | 11µM* | -15% | 14% | 0% | -23%
Cc1ccc(-n2c(SCC(N)=O)nc3c(oc4ccccc43)c2=O)cc1C | . | 12%[46.1 µM] | -1% | ? | 2% | -16%
Cn1c(N)c(S(=O)(=O)c2ccc(Br)cc2)c2nc3ccccc3nc21 | 8% | 6.3µM* | -5% | 47% | -7% | ?
c1cncc(-c2nc(NCCCN3CCOCC3)c3c4c(sc3n2)CCC4)c1 | ? | 10µM* | -17% | -2% | 2% | ?
COc1ccccc1NS(=O)(=O)c1cc(C(=O)N2CCN(C/C=C/c3ccccc3)CC2)ccc1C | ? | ? | -19% | -8% | 35µM* | -23%
O=[N+]([O-])c1cc(Cl)c(O)c2ncccc12 | ? | ? | ? | -30% | 11µM* | ?
COc1ccccc1NS(=O)(=O)c1cc(C)ccc1C | 0% | 10µM* | i | 52% | -6% | -21%
CCn1nnnc1NCc1ccc(Cl)cc1 | 20% | 3% | -17% | 4% | 4% | -21%
Cc1ccc(-c2nc(CS(=O)(=O)CC(=O)NC(C)CCc3ccccc3)c(C)o2)cc1 (configuration not stated) | -3%[46.1 µM] | ? | -23% | -3% | -22% | -22%
CCN1C(=O)[C@H]2[C@@H](c3ccc(-c4ccc(F)cc4)c(OC)c3)N[C@@](CC(C)C)(C(=O)OC)[C@H]2C1=O | . | . | . | . | 40µM* | .
SMILES | Lassa entry inh | MARV entry inh | Vaccinia mCherry | FMDV inh | Sm TGR inh | VACV Venus inh
Oc1c(/C=N/c2ncn[nH]2)ccc2ccccc12 | -5% | -23% | . | -13% | 32µM* | .
Cc1ccc(CNC(=O)Cn2ccn(-c3cc(C)cc(C)c3)c(=O)c2=O)cc1 | 15%[46.1 µM] | . | -7% | 23% | 1% | -11%
COc1ccc(Sc2cnn(-c3ccccc3)c(=O)c2Cl)cc1 | ? | -1% | 13µM* | ? | 4% | ?
COc1cc2nc(N3CCN(c4cc(C)ccc4C)CC3)nc(N)c2cc1OC | ? | 4.5µM* | ? | 25µM* | 14% | 10µM*
COc1ccc(CN2CCC3(CC2)c2ccccc2[C@@H](NC(=O)c2ccccc2)[C@@H]3O)cc1O | . | . | i | 4% | . | -10%
CC12CCC(=O)C=C1CCC1C2C(O)CC2(C)C(c3csc(N)n3)CCC12 (configuration not stated) | -16%[46.1 µM] | 8.9µM* | -10% | ? | . | -8%
Cc1cc(/C=C2\SC(=Nc3ccc(F)cc3)NC2=O)c(C)n1-c1ccc(S(N)(=O)=O)cc1 | ? | ? | . | 35µM* | -19% | ?
O=C(CN1CCN(C2CCCCC2)CC1)c1c[nH]c2ccccc12 | 0% | 1%[46.1 µM] | -6% | 21% | -3% | -2%
COC(=O)C/C=C/[C@@H](C)[C@H](OC)c1ccccc1Br | . | -11%[14.2 µM] | . | . | . | .
CC(=O)OCC(=O)[C@@]1(O)CCC2C3CC(C)C4=CC(=O)C=CC4(C)C3C(O)CC21C (some centres not stated) | . | . | -16% | -12% | . | -12%
CC(C)Cn1c(=O)c2sccc2n2c(CCCC(=O)Nc3ccc(Cl)cc3)nnc12 | 21%[46.1 µM] | . | -3% | -3% | 1% | -4%
COc1ccc(CCNC(=O)c2ccc3nc(-c4ccco4)c(-c4ccco4)nc3c2)cc1OC | 8.2µM* | 10µM* | . | 16µM* | 3.2µM* | .
COc1cc(OC)c2c(c1O)OC(c1ccccc1)CC2=O (configuration not stated) | . | . | -2% | -12% | 50µM* | 3%
O=C(/C=C/c1ccccc1)N1CCN(Cc2cc(=O)n3nc(-c4ccccc4)sc3n2)CC1 | 12%[46.1 µM] | . | -21% | -13% | -1% | -3%
C=C1CN(Cc2ccccc2)S(=O)(=O)c2ccccc21 | . | . | i | -9% | 18µM* | -6%
CC1CCc2nc(NC(=O)C3COc4ccccc4O3)sc2C1 (configuration not stated) | . | . | -22% | 16µM* | 6% | -12%
Cc1cccc(NC(=O)C(=O)NCC(c2cccnc2)N2CCc3ccccc3C2)c1C (configuration not stated) | 7%[46.1 µM] | . | -14% | ? | 5% | -14%
Cn1c(=O)c2c(nc(CN3CCN(C(=O)c4ccco4)CC3)n2Cc2cccc(Cl)c2)n(C)c1=O | 4% | -30% | . | -19% | 25µM* | .
Cc1nc(C)c(-c2csc(Nc3ccc(S(N)(=O)=O)cc3)n2)s1 | ? | ? | -23% | -19% | -21% | -27%
Cc1ccc(S(=O)(=O)N2CCCCC2)cc1NC(=O)c1ccc2c(=O)n3c(nc2c1)CCCCC3 | 16µM* | ? | . | . | -8% | .
CC1(C)CC(=O)C(C=Nc2cccnc2)=C(O)C1 | -5% | 22% | -10% | -2% | 5% | -9%
O=S(=O)(/N=C/c1c(O)ccc2ccccc12)c1ccccc1 | 9% | ? | -13% | -22% | 40µM* | -13%

Assay outcomes (PubChem)
